# Assay results published in publication PMC8384837, “Expanding the binding specificity for RNA recognition by a PUF domain”.
# Target: PUM1 PUF domain R5-RQG (Homo sapiens, UniProt Q14671 828-1176, C1007R;R1008Q;Q1011G)
# Test: yeast three-hybrid, YBZ-1, SC-Leu-His + 0.5 mM 3-AT, 4 days
# Settings: tags: N-Gal4 AD-HA kept; label: inside an RPR1-promoter hybrid RNA with tandem MS2 sites; ssRNA
# Summary of the method: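 Matching RNA elements and Pumilio-1 PUF domain libraries, randomized at the three base-contacting residues of every repeat, were co-expressed from a centromeric plasmid in strain YBZ-1 (LexA–MS2 coat fusion, HIS3 reporter). The repeat regions were PCR-amplified and Illumina-sequenced from cells grown four days on SC-Leu (input) or SC-Leu-His + 0.5 mM 3-AT (selection). The interaction score is the log change in variant frequency from input to selection. It is computed in log2, with a pseudocount of 1 for absent variants.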
row,Sequence,binding signal
1,GGCUAGAACUAGUGGAUCCCCCGGCGCCCGGCGGCUCGAGCCCGGGUAAGUGUAAAUAGUCUGCAUGCCGCCGGGCGCCAUGCCUGCAGGUCGACUCUAGAAAACAUG,0.8 log2 enrichment (interaction score)
2,GGCUAGAACUAGUGGAUCCCCCGGCGCCCGGCGGCUCGAGCCCGGGUAAGUGUCAAUAGUCUGCAUGCCGCCGGGCGCCAUGCCUGCAGGUCGACUCUAGAAAACAUG,5.03 log2 enrichment (interaction score)
3,GGCUAGAACUAGUGGAUCCCCCGGCGCCCGGCGGCUCGAGCCCGGGUAAGUGUGAAUAGUCUGCAUGCCGCCGGGCGCCAUGCCUGCAGGUCGACUCUAGAAAACAUG,0.9 log2 enrichment (interaction score)
4,GGCUAGAACUAGUGGAUCCCCCGGCGCCCGGCGGCUCGAGCCCGGGUAAGUGUUAAUAGUCUGCAUGCCGCCGGGCGCCAUGCCUGCAGGUCGACUCUAGAAAACAUG,5 log2 enrichment (interaction score)
